Screening data from PubChem.
Most compounds without a hit are left out; they make up all but 19% or so of the library.
DT40 TDP1 CPT – DT40-hTDP1 cell growth loss with CPT | Potency, µM (doses to about 46.2 µM), inactives show at the top dose activity change, negative = growth inhibition, actives largely listed as inhibitors | hit rate 12% among 420,000 | AID 686979 | chicken DT40 Tdp1-/-;hTDP1 cells + 20 nM CPT, ATP luminescence, 48 h; further: potency means the concentration at half of the fitted maximal effect; nearly all actives have a fitted effect of over 55% in size
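Cell growth measured by CellTiter-Glo luminescence after a minimum 48 h, 37 C compound exposure with 20 nM CPT in Tdp1-knockout DT40 cells stably expressing hTDP1, seeded 400/well; qHTS titration format.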
TDP1 cell noCPT – qHTS for Inhibitors of human tyrosyl-DNA phosphodiesterase 1 (TDP1): qHTS in cells in absence of CPT | DT40 Tdp1-/- hTDP1 cells, no CPT, ATP luminescence, 48 h | hit rate 15% among 420,000 | AID 686978, 2013 | Potency, µM (titrated, usually from 46.2 µM), inactives show at the highest dose activity change, negative = growth inhibition, most hits filed as inhibitors; further: potency means the concentration at half of the fitted maximal effect; nearly all actives have a fitted effect of over 55% in size
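No-CPT arm: Tdp1-/-;hTDP1 DT40 cells (400/well) plus compounds, incubated ≥48 hr at 37 °C. Readout CellTiter-Glo luminescence.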
IL1B secr inh – blocks inflammasome-driven IL-1 beta release | THP-1 LPS/ATP IL-1B secretion, AlphaLISA, 16 h; hits give low values | activity change, % at 57.5 µM | hit rate 4.7% among 360,000; in the data active means activity change below about -50%; inconclusive means mostly about -30% to -49%
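Secreted IL-1B measured by AlphaLISA bead assay after 16 h compound exposure of THP-1 cells; compounds (final up to 57.5 uM) added 1 h before LPS (250 ng/mL) and ATP (1.25 mM) stimulation; lower signal means less secretion.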
HT1080 IDH1KD tx – toxicity to HT-1080 IDH1 knockdown cells (counter line); HT-1080 IDH1 knockdown viability, ATP luminescence, 48 h; Potency, µM (series often up to 46.1 µM), for the others: at the highest dose activity, negative = toxicity, actives largely listed as cytotoxic; hit rate 2% among 360,000; AID 686971;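 further: potency means the concentration at half of the fitted maximal effect; 0% = DMSO wells and -100% = cell-free medium wells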
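Cytotoxicity counter-line: IDH1KD HT-1080, 48 h, CellTiter-Glo. Curves classed by r2, magnitude and activity.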
HT1080-NT tox – kills 2HG-producing HT-1080-NT fibrosarcoma cells; HT-1080-NT fibrosarcoma viability, CellTiter-Glo ATP luminescence, 48 h; Potency, µM (highest dose often 46.1 µM), without a hit: at the highest dose activity, negative = less viability, usual class: cytotoxic; hit rate 1.6% among 360,000;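 further: NT is the 2HG producing partner of a matched IDH1 knockdown line; potency means the concentration at half of the fitted maximal effect; 0% = DMSO-treated cells and -100% = media-only wells without cells; nearly all actives have a fitted effect of over 55% in size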
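A 48-hour cytotoxicity screen used HT-1080-NT cells plated 2 hours before compound delivery. ATP-based CellTiter-Glo luminescence measured viability, normalized to DMSO and no-cell controls.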
* hit, by the source's call; u = inconclusive; x = not tested or not shown; [ ] = another dose, or the depositor's remark. Unless noted, the call rests on the fitted dose curve; in most records, active means well fitted curve in the direction sought with a large enough effect; inconclusive means small, poorly fitted or top-dose-only effect, or another doubt; inactive means no such curve, though single readings can be large; an effect the other way counts as inactive or inconclusive. Unless noted, on the % scale 0 is the no-effect control and ±100 the full control effect.

SMILES	DT40 TDP1 CPT	TDP1 cell noCPT	IL1B secr inh	HT1080 IDH1KD tx	HT1080-NT tox
C=CCOc1ccc(/C=N/Nc2ccccn2)cc1OC	-28%	26µM*	-11	-14%	-3%
NS(=O)(=O)c1cccc(NC(=O)CSc2nnc(-c3ccccc3F)n2C2CC2)c1	0%	-14%	-9	6%	14%
O=C(NCc1cc(C(F)(F)F)ccc1Cl)c1cccc2c1C(=O)c1ccc(N3CCCCC3)cc1S2(=O)=O	u	u	59	0%	-19%
O=C(c1ccccc1C(F)(F)F)N1CCN(S(=O)(=O)c2ccccc2)CC1	2%	-7%	-7	4%	8%
CCNC(=S)NNC(=O)c1ccccn1	21µM*	u	82	-25%	1%
COc1ccccc1CN1C[C@@H]2C[C@@H](c3ccccc3C)N3CCC[C@@]23C1=O	u	29µM*	-19	-9%	-4%
C/C=C/c1ccc(OCCCCN2CCN(CC)CC2)c(OC)c1	u	29µM*	-11	-16%	-14%
Cc1ccc(C)c(SCC(=O)Nc2cc(S(=O)(=O)N3CCOCC3)ccc2C)c1	u	u	u	0%	1%
COc1ccc(/C=C/C(=O)c2ccc[nH]2)cc1OC	-9%	u	-63*	1%	-6%
COc1cc(-c2nc(-c3ccccc3)c(-c3cccs3)[nH]2)cc(OC)c1O	u	u	u	-2%	-2%
CN(Cc1ccc2c(c1)OCCO2)C(=O)CN1C(=O)NC2(CCCCC2)C1=O	-12%	0%	0	10%	18%
O=C(Cc1ccccc1)NCC(=O)OCC(=O)c1ccc([N+](=O)[O-])cc1	u	u	-72*	23%	1%
Cc1ccc(CCNC(=O)NCc2noc3ccc(C)cc23)cc1	1%	u	x	x	x
COc1cc(Cl)c(C)cc1NC(=O)COC(=O)c1ccc(CN2CCCC2=O)cc1	-15%	-18%	26	-2%	-18%
COc1ccc(-c2[nH]nc3nc(N4CCN(C(=O)c5ccoc5)CC4)cc(C(F)(F)F)c23)cc1	8.2µM*	8.2µM*	-27	u	u
COc1ccc(/C=N/n2cnnc2)cc1Oc1nc(Cl)ncc1F	6%	9%	11	9%	19%
CCOC(=O)Cn1nc(C)c(NC(=O)c2ccc([N+](=O)[O-])c(C)c2)c1C	23%	3%	-3	17%	18%
CCN1C(=O)/C(=C\c2ccncc2)SC1=Nc1ccc(C)c(C)c1	u	16µM*	-100*	-16%	-2%
O=C(NCCCN1CCCC1=O)c1c(O)nc2ccccn2c1=O	-17%	-6%	13	0%	1%
CSc1ccccc1OCc1cc(C(=O)N2CCCC(C)C2)no1 (centres undefined)	-7%	u	-12	3%	8%
CCCN(CC1CC1)C(=S)NC(=O)c1ccccc1C	-2%	-22%	-6	13%	12%
Cc1nn(CC(=O)N(CC(C)C)C2CCS(=O)(=O)C2)c(C)c1[N+](=O)[O-] (centres undefined)	-1%	1%	6	10%	0%
CCN(CC)CCOc1ccc2nc(N(C)C)sc2c1	u	u	21	4%	1%
CCO[C@H]1OC(C(=O)N2CCN(C)CC2)=C[C@@H](c2ccc(C(F)(F)F)cc2)[C@@H]1CCCO	-4%	-1%	2	0%	2%
Cc1nn2c(-c3ccccc3)ccnc2c1Br	u	u	25	3%	1%
SMILES	DT40 TDP1 CPT	TDP1 cell noCPT	IL1B secr inh	HT1080 IDH1KD tx	HT1080-NT tox
Cc1ccc2[nH]nc(C(=O)N3CCOc4ccc(CN5CCc6sccc6C5)cc4C3)c2c1	-4%[9.04 µM]	u	x	x	x
CC(=O)c1ccc(N2C(=NC(=O)C3CCCCC3)SC3CS(=O)(=O)CC32)cc1 (centres undefined)	-25%	5%	-12	-1%	3%
CSc1ccc(Cl)c(C(=O)Nc2ccc(N3CCOCC3)cc2)c1	-28%	-18%	-8	-28%	1%
O=C(NCC(c1ccco1)N1CCCC1)c1ccc(S(=O)(=O)Nc2ccccc2F)cc1 (centres undefined)	-20%	-29%	3	15%	7%
CC(=O)c1ccc(N2C(=O)N(Cc3ccc(F)cc3)c3ccccc3S2(=O)=O)cc1	21µM*	16µM*	x	x	x
Cc1nc(NC(C)c2ccccc2)c2c3c(sc2n1)CCC3 (centres undefined)	16µM*	16µM*	-1	-2%	-1%
Cc1ccc(S(=O)(=O)N2C[C@H]3N(C(=O)OC(C)C)N(C(=O)OC(C)C)C[C@H](OC(=O)NC4CCCC4)[C@@]3(O)C2)cc1	u	21µM*	u	-3%	-6%
O=C(NCCc1ccccn1)c1cc(-c2ccc(Cl)c(Cl)c2Cl)nc2ccccc12	u	18µM*	0	u	-3%
COc1cc2nc(Nc3ccc(C)c(C)c3)nc(N)c2cc1OC	23µM*	15µM*	-98*	u	u
COc1cc([C@@H]2c3cc4c(cc3[C@@H](O[C@@H]3O[C@H]5CO[C@@H](C)O[C@@H]5[C@@H](O)[C@H]3O)[C@@H]3COC(=O)[C@@H]23)OCO4)cc(OC)c1O	u	0.13µM*	x	x	x
CCc1cccc(N2C(=O)CS(=O)(=O)C23C(=O)N(Cc2ccc(F)cc2)c2ccc(C)cc23)c1 (centres undefined)	u	23µM*	x	x	x
CC(C)(C)OC(=O)N(CCc1ccccc1)Cc1ccc(OCc2cccc(NC(=O)C3CCC3)c2)cc1	21µM*	15µM*	0	-5%	1%
C/C(=N\Nc1cc(C)nc(-c2ccccc2O)n1)c1ccccc1	u	u	-68*	u	u
CCOC(=O)C1CCN(C(=O)c2cc3ccc4ccc(C)[nH]c4c3n2)CC1	18µM*	21µM*	x	x	x
CCC(CCC(=O)Nc1ccc(S(N)(=O)=O)cc1)C(=O)O (centres undefined)	-14%	-5%	6	3%	15%
CCn1c(CSc2nc3ccccc3s2)nc2ccccc21	u	16µM*	-12	0%	6%
CCC1CCCCN1S(=O)(=O)c1ccc(S(=O)(=O)N(Cc2ccccn2)CC2CCCO2)cc1 (centres undefined)	23µM*	23µM*	-1	-2%	6%
